Data published in PubChem BioAssay (Tox21).
Inconclusive results are not listed. Where a call stands in place of a potency, no number is given. Calls of active or inactive are those of the source. Unless noted, calls come from the whole dose curve; as a rule, active = well fitted activation curve with a large enough effect in the repeat runs; inconclusive = weak or mixed curves; inactive = no such curve, though single readings can be large or run the other way.

Assay: qHTS assay for small molecule agonists of the p53 signaling pathway (AID 651631; calls by dose curve)
Settings: HCT-116 p53RE-bla reporter, beta-lactamase FRET ratio, 16 h; series mostly up to 73.3 µM
Outline: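 Quantitative high-throughput format: 4,000 p53RE-bla HCT-116 cells/well, 5 h pre-incubation, 16 h compound exposure at 37 °C, 2 h room-temperature substrate step, fluorescence intensity measured.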
Note: nearly all actives have a fitted effect of over 15% in size.
Potency is the fitted concentration of half-maximal effect.

Question: With `CCCCNS(=O)(=O)c1ccc(C)cc1` as the compound, how does the Potency read?
Answer: inactive

Question: Which Potency does the source give for `CCCCCCCCCCCCCC[N+](C)(C)C` here?
Answer: 21.1 µM (active)

Question: For `O=C(Oc1ccccc1)Oc1ccccc1`, which Potency is on record?
Answer: inactive

Question: Which Potency does the source give for `OC1CCCc2ccccc21` (centres undefined) here?
Answer: inactive

Question: Which Potency does the source give for `OC[C@H]1O[C@H](O[C@H]2O[C@H](CO)[C@@H](O)[C@H](O)[C@H]2O)[C@H](O)[C@@H](O)[C@@H]1O` here?
Answer: inactive

Question: Which Potency does the source give for `CC(C)CCCCCOC(=O)CCS` here?
Answer: inactive

Question: For `CCC(COC(=O)CCS)(COC(=O)CCS)COC(=O)CCS`, which Potency is on record?
Answer: 68.6 µM (active)

Question: For `COC(=O)Nc1nc2ccc(C(=O)c3ccccc3)cc2[nH]1`, which Potency is on record?
Answer: 0.16 µM (active)

Question: Which Potency does the source give for `CC(=O)OCC=C(C)C` here?
Answer: inactive

Question: With `CCCCCCOC(=O)C(C)CC` (centres undefined) as the compound, how does the Potency read?
Answer: inactive

Question: For `COC(=O)c1ccccc1C`, which Potency is on record?
Answer: inactive

Question: Which Potency does the source give for `CN(C)Cc1cc(C(C)(C)C)c(O)c(C(C)(C)C)c1` here?
Answer: inactive

Question: With `CC/C=C\CCCCCO` as the compound, how does the Potency read?
Answer: inactive

Question: For `Cc1ccc(N/N=c2\c(=O)cc/c(=N\Nc3ccc(S(=O)(=O)O)cc3)c2=O)c(C)c1`, which Potency is on record?
Answer: inactive

Question: With `O=C(/C=C/c1ccccc1)OC/C=C/c1ccccc1` as the compound, how does the Potency read?
Answer: inactive

Question: For `CCC(=O)OC(=O)CC`, which Potency is on record?
Answer: inactive

Question: For `COc1cc(S(=O)(=O)O)c(C)cc1N=Nc1c(O)ccc2cc(S(=O)(=O)O)ccc12`, which Potency is on record?
Answer: inactive

Question: For `O=[N+]([O-])c1cccc(C(F)(F)F)c1`, which Potency is on record?
Answer: inactive

Question: For `CCO[Si](OCC)(OCC)OCC`, which Potency is on record?
Answer: inactive

Question: With `Cc1ccc(-c2ccccc2)cc1` as the compound, how does the Potency read?
Answer: inactive

Question: With `ClCCl` as the compound, how does the Potency read?
Answer: inactive

Question: For `CN1CCCCC1CCN1c2ccccc2Sc2ccc(S(C)=O)cc21` (centres undefined), which Potency is on record?
Answer: inactive

Question: With `C[Si](Cl)(c1ccccc1)c1ccccc1` as the compound, how does the Potency read?
Answer: inactive

Question: With `NC(=S)NC(N)=S` as the compound, how does the Potency read?
Answer: inactive

Question: Which Potency does the source give for `O=C(O)[C@H](O)[C@@H](O)[C@H](O[C@@H]1O[C@H](CO)[C@H](O)[C@H](O)[C@H]1O)[C@H](O)CO` here?
Answer: inactive

Question: For `CCCCN(CCCC)CC(O)c1cc(Cl)cc2c1-c1ccc(Cl)cc1/C2=C/c1ccc(Cl)cc1` (centres undefined), which Potency is on record?
Answer: inactive

Question: Which Potency does the source give for `CCCCCc1ccc(Cl)cc1` here?
Answer: inactive

Question: For `C=Cc1cccc(C)c1`, which Potency is on record?
Answer: inactive

Question: Which Potency does the source give for `CC(C)OC(=O)C(O)(CC(=O)O)CC(=O)O` here?
Answer: inactive

Question: With `Clc1nnc(Cl)c2ccccc12` as the compound, how does the Potency read?
Answer: inactive

Question: For `[Cl][Pt-2]([Cl])([Cl])[Cl]`, which Potency is on record?
Answer: inactive

Question: For `O=S(=O)(O)c1ccc(N=Nc2c(O)ccc3ccccc23)cc1`, which Potency is on record?
Answer: inactive

Question: For `CCOC(=O)NNc1ccc(N(CC)CC(C)O)nn1` (centres undefined), which Potency is on record?
Answer: inactive

Question: Which Potency does the source give for `CC(C)(C)C1CCC(=O)CC1` here?
Answer: inactive

Question: With `C1CCC(SSC2CCCCC2)CC1` as the compound, how does the Potency read?
Answer: inactive

Question: For `CCN(CC)c1ccc2c(-c3ccc(S(=O)(=O)O)cc3S(=O)(=O)[O-])c3ccc(=[N+](CC)CC)cc-3oc2c1`, which Potency is on record?
Answer: inactive

Question: With `COc1ccc(NC(=O)CC(C)=O)cc1` as the compound, how does the Potency read?
Answer: inactive

Assay: qHTS assay for small molecules that induce genotoxicity in human embryonic kidney cells expressing luciferase-tagged ATAD5 (AID 651632)
Settings: HEK293T ATAD5-luciferase induction, 16 h; series mostly up to 83.3 µM
Outline: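 Increased luciferase signal from ATAD5-tagged reporter cells indicates DNA-damage-driven ATAD5 induction. HEK293T cells are treated for 16 hr at 37C before detection with Amplite.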

Question: With `CCCCNS(=O)(=O)c1ccc(C)cc1` as the compound, how does the Potency read?
Answer: inactive

Question: With `CCCCCCCCCCCCCC[N+](C)(C)C` as the compound, how does the Potency read?
Answer: inactive

Question: Which Potency does the source give for `O=C(Oc1ccccc1)Oc1ccccc1` here?
Answer: inactive

Question: For `OC1CCCc2ccccc21` (centres undefined), which Potency is on record?
Answer: inactive

Question: For `OC[C@H]1O[C@H](O[C@H]2O[C@H](CO)[C@@H](O)[C@H](O)[C@H]2O)[C@H](O)[C@@H](O)[C@@H]1O`, which Potency is on record?
Answer: inactive

Question: With `CC(C)CCCCCOC(=O)CCS` as the compound, how does the Potency read?
Answer: inactive

Question: For `CCC(COC(=O)CCS)(COC(=O)CCS)COC(=O)CCS`, which Potency is on record?
Answer: inactive

Question: With `COC(=O)Nc1nc2ccc(C(=O)c3ccccc3)cc2[nH]1` as the compound, how does the Potency read?
Answer: 3.2 µM (active)

Question: For `CC(=O)OCC=C(C)C`, which Potency is on record?
Answer: inactive

Question: Which Potency does the source give for `CCCCCCOC(=O)C(C)CC` (centres undefined) here?
Answer: inactive

Question: For `COC(=O)c1ccccc1C`, which Potency is on record?
Answer: inactive

Question: For `CN(C)Cc1cc(C(C)(C)C)c(O)c(C(C)(C)C)c1`, which Potency is on record?
Answer: inactive

Question: With `CC/C=C\CCCCCO` as the compound, how does the Potency read?
Answer: inactive

Question: For `Cc1ccc(N/N=c2\c(=O)cc/c(=N\Nc3ccc(S(=O)(=O)O)cc3)c2=O)c(C)c1`, which Potency is on record?
Answer: inactive

Question: With `O=C(/C=C/c1ccccc1)OC/C=C/c1ccccc1` as the compound, how does the Potency read?
Answer: inactive

Question: With `CCC(=O)OC(=O)CC` as the compound, how does the Potency read?
Answer: inactive

Question: Which Potency does the source give for `COc1cc(S(=O)(=O)O)c(C)cc1N=Nc1c(O)ccc2cc(S(=O)(=O)O)ccc12` here?
Answer: inactive

Question: With `O=[N+]([O-])c1cccc(C(F)(F)F)c1` as the compound, how does the Potency read?
Answer: inactive

Question: Which Potency does the source give for `CCO[Si](OCC)(OCC)OCC` here?
Answer: inactive

Question: For `Cc1ccc(-c2ccccc2)cc1`, which Potency is on record?
Answer: inactive

Question: With `ClCCl` as the compound, how does the Potency read?
Answer: inactive

Question: For `CN1CCCCC1CCN1c2ccccc2Sc2ccc(S(C)=O)cc21` (centres undefined), which Potency is on record?
Answer: inactive

Question: Which Potency does the source give for `C[Si](Cl)(c1ccccc1)c1ccccc1` here?
Answer: inactive

Question: Which Potency does the source give for `NC(=S)NC(N)=S` here?
Answer: inactive

Question: With `O=C(O)[C@H](O)[C@@H](O)[C@H](O[C@@H]1O[C@H](CO)[C@H](O)[C@H](O)[C@H]1O)[C@H](O)CO` as the compound, how does the Potency read?
Answer: inactive

Question: Which Potency does the source give for `CCCCN(CCCC)CC(O)c1cc(Cl)cc2c1-c1ccc(Cl)cc1/C2=C/c1ccc(Cl)cc1` (centres undefined) here?
Answer: inactive

Question: With `CCCCCc1ccc(Cl)cc1` as the compound, how does the Potency read?
Answer: inactive

Question: Which Potency does the source give for `C=Cc1cccc(C)c1` here?
Answer: inactive

Question: For `CC(C)OC(=O)C(O)(CC(=O)O)CC(=O)O`, which Potency is on record?
Answer: inactive

Question: With `Clc1nnc(Cl)c2ccccc12` as the compound, how does the Potency read?
Answer: inactive

Question: For `[Cl][Pt-2]([Cl])([Cl])[Cl]`, which Potency is on record?
Answer: inactive

Question: Which Potency does the source give for `O=S(=O)(O)c1ccc(N=Nc2c(O)ccc3ccccc23)cc1` here?
Answer: inactive

Question: For `CCOC(=O)NNc1ccc(N(CC)CC(C)O)nn1` (centres undefined), which Potency is on record?
Answer: inactive

Question: For `CC(C)(C)C1CCC(=O)CC1`, which Potency is on record?
Answer: inactive

Question: Which Potency does the source give for `C1CCC(SSC2CCCCC2)CC1` here?
Answer: inactive

Question: With `CCN(CC)c1ccc2c(-c3ccc(S(=O)(=O)O)cc3S(=O)(=O)[O-])c3ccc(=[N+](CC)CC)cc-3oc2c1` as the compound, how does the Potency read?
Answer: inactive

Question: Which Potency does the source give for `COc1ccc(NC(=O)CC(C)=O)cc1` here?
Answer: inactive
